Results from PubChem BioAssay AID1159580 (chemical genetic matrix, 2015).
Several values for one entry are separate records, joined by “and”; a condition that tells them apart may be missing. Equal entries are not always repeated. About 2,000 (36%) of roughly 5,500 compounds were called active. Another 18% or so got no clear call; they are omitted. Rule as the data show it: active = normalized growth mostly below about 0.91 (no sharp cut-off); inconclusive = no clear call, values can overlap the other calls; inactive = mostly above about 0.92. The list shows a part of the results.

Assay: chemical genetic growth profiling, strain panel (AID 1159580);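 also: tested at 20 µM; growth read once vehicle control cultures reached saturation at 30 °C; 1 = growth at the plate median or of vehicle wells; lower values mean less growth of the strain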
Settings: S. cerevisiae deletion strains, growth OD

Measured: normalized growth

Cn1nnnc1SCC1=C(C(=O)O)N2C(=O)C(NC(=O)C(O)c3ccccc3)C2SC1 (configuration not stated)
inactive: locus YAL013W, strain DEP1, stronger effect = lower value 1.02 | locus YAL021C, strain ccr4, stronger effect = lower value 0.97 | locus YAL026C, strain drs2, stronger effect = lower value 0.972 | locus YAL030W, strain snc1, stronger effect = lower value 0.983 | locus YBL061C, strain skt5, stronger effect = lower value 0.97 | locus YBR009C, strain hhf1, stronger effect = lower value 0.988 | locus YBR021W, strain FUR4, stronger effect = lower value 1.01 | locus YBR023C, strain chs3, stronger effect = lower value 0.964 | locus YBR171W, strain sec66, stronger effect = lower value 0.945 | locus YBR229C, strain ROT2, stronger effect = lower value 1.01 | locus YBR231C, strain swc5, stronger effect = lower value 0.991 | locus YBR279W, strain paf1, stronger effect = lower value 0.977 | locus YCL011C, strain gbp2, stronger effect = lower value 0.971 | locus YCL016C, strain dcc1, stronger effect = lower value 0.967 | locus YCL029C, strain bik1, stronger effect = lower value 0.996 | locus YCL061C, strain MRC1, stronger effect = lower value 0.968 | locus YCL069W, strain vba3, stronger effect = lower value 0.973 | locus YCR088W, strain abp1, stronger effect = lower value 0.975 | locus YDL005C, strain med2, stronger effect = lower value 0.972 | locus YDL035C, strain GPR1, stronger effect = lower value 1.03 | locus YDL040C, strain nat1, stronger effect = lower value 0.984 | locus YDL074C, strain BRE1, stronger effect = lower value 1.05 | locus YDL101C, strain DUN1, stronger effect = lower value 1.02 | locus YDL134C, strain PPH21, stronger effect = lower value 1.02 | locus YDL185W, strain tfp1, stronger effect = lower value 1 | locus YDL192W, strain arf1, stronger effect = lower value 1 | locus YDR001C, strain nth1, stronger effect = lower value 0.979 | locus YDR069C, strain doa4, stronger effect = lower value 0.978 | locus YDR101C, strain arx1, stronger effect = lower value 0.99 | locus YDR137W, strain rgp1, stronger effect = lower value 0.943 | locus YDR150W, strain NUM1, stronger effect = lower value 1.03 | locus YDR159W, strain sac3, stronger effect = lower value 0.985 | locus YDR162C, strain NBP2, stronger effect = lower value 1.06 | locus YDR195W, strain ref2 0.969 | locus YDR297W, strain sur2, stronger effect = lower value 0.983 | locus YDR318W, strain mcm21, stronger effect = lower value 0.996 | locus YDR334W, strain swr1, stronger effect = lower value 0.964 | locus YDR335W, strain msn5, stronger effect = lower value 0.978 | locus YDR388W, stronger effect = lower value 0.991 | locus YDR392W, strain spt3, stronger effect = lower value 0.873 | locus YDR502C, strain sam2, stronger effect = lower value 1.01 | locus YEL003W, strain gim4, stronger effect = lower value 0.995 | locus YEL037C, strain rad23, stronger effect = lower value 0.972 | locus YEL061C, strain CIN8 (second series), stronger effect = lower value 0.978 | locus YEL061C, strain CIN8, stronger effect = lower value 1.01 | locus YER015W, strain faa2, stronger effect = lower value 0.99 | locus YER016W, strain bim1, stronger effect = lower value 0.995 | locus YER110C, stronger effect = lower value 0.997 | locus YER111C, strain swi4, stronger effect = lower value 0.96 | locus YER155C, strain BEM2 (second series), stronger effect = lower value 0.973 | locus YER155C, strain BEM2, stronger effect = lower value 1.02 | locus YER167W, strain BCK2, stronger effect = lower value 1.02 | locus YFR010W, strain ubp6, stronger effect = lower value 0.974 | locus YGL078C, strain dbp3, stronger effect = lower value 1 | locus YGL086W, strain mad1, stronger effect = lower value 1 | locus YGL167C, strain pmr1, stronger effect = lower value 0.967 | locus YGL173C, strain kem1, stronger effect = lower value 0.97 | locus YGL227W, strain vid30, stronger effect = lower value 0.984 | locus YGL240W, strain doc1, stronger effect = lower value 0.992 | locus YGL248W, strain PDE1, stronger effect = lower value 1.02 | locus YGL253W, strain hxk2, stronger effect = lower value 0.98 | locus YGR078C, strain PAC10, stronger effect = lower value 1.05 | locus YGR135W, strain pre9, stronger effect = lower value 1.01 | locus YGR229C, strain SMI1, stronger effect = lower value 1.03 | locus YGR252W, strain gcn5, stronger effect = lower value 0.972 | locus YHR013C, strain ard1, stronger effect = lower value 0.952 | locus YHR027C, strain rpn1, stronger effect = lower value 0.968 | locus YHR030C, strain SLT2, stronger effect = lower value 1.01 and 0.991 | locus YHR079C, strain IRE1 (second series), stronger effect = lower value 1 | locus YHR079C, strain IRE1, stronger effect = lower value 0.984 | locus YHR094C, strain hxt1, stronger effect = lower value 1 | locus YHR129C, strain ARP1, stronger effect = lower value 1.01 | locus YHR142W, strain chs7, stronger effect = lower value 0.951 | locus YHR200W, strain rpn10, stronger effect = lower value 1.01 | locus YIL066C, strain RNR3, stronger effect = lower value 1.02 | locus YIL073C, strain SPO22, stronger effect = lower value 1.03 | locus YIL125W, strain kgd1, stronger effect = lower value 1.01 | locus YIR030C, strain dcg1, stronger effect = lower value 1 | locus YJL092W, strain hpr5, stronger effect = lower value 0.976 | locus YJL095W, strain BCK1 (second series), stronger effect = lower value 0.987 | locus YJL095W, strain BCK1, stronger effect = lower value 1.02 and 0.987 | locus YJL115W, strain asf1, stronger effect = lower value 0.958 | locus YJL129C, strain trk1, stronger effect = lower value 0.973 | locus YJL134W, strain LCB3, stronger effect = lower value 1.01 | locus YJL154C, strain vps35, stronger effect = lower value 0.982 | locus YJL164C, strain tpk1, stronger effect = lower value 0.954 | locus YJL166W, strain qcr8, stronger effect = lower value 0.968 | locus YJL168C, strain set2, stronger effect = lower value 0.995 | locus YJL187C, strain SWE1 (second series), stronger effect = lower value 1.02 | locus YJL187C, strain SWE1, stronger effect = lower value 0.974 | locus YJR043C, strain POL32, stronger effect = lower value 1.02 | locus YJR066W, strain TOR1, stronger effect = lower value 0.938
